Data published in PubChem BioAssay (Tox21).
“And” between values parts separate entries of the source, which are not always exact repeats. Identical values can stand only once. Results filed as inconclusive are left out. Where a call stands in place of a potency, no number is given. Values without a mark were called inactive. The source made the active and inactive calls. The call rests on the fitted dose curve; in most records, active means well fitted inhibition curve with a large enough effect in the signal ratio in the repeat runs (not every such curve was filed as active); inconclusive means weak or mixed curves; inactive means flat fitted curve, though single readings scatter; the % refers to the signal ratio.

The compounds below were run against Progesterone receptor (Homo sapiens) (UniProt P06401) (assay: qHTS assay to identify small molecule antagonists of the progesterone receptor (PR) signaling pathway (AID 1346795)). Conditions: PR-UAS-bla HEK293T, beta-lactamase FRET ratio, 16 h; series mostly up to 92.4 µM; activity change, negative = inhibition: at the top concentration.
Chain of Progesterone receptor (Homo sapiens) (P06401 whole entry, looked up): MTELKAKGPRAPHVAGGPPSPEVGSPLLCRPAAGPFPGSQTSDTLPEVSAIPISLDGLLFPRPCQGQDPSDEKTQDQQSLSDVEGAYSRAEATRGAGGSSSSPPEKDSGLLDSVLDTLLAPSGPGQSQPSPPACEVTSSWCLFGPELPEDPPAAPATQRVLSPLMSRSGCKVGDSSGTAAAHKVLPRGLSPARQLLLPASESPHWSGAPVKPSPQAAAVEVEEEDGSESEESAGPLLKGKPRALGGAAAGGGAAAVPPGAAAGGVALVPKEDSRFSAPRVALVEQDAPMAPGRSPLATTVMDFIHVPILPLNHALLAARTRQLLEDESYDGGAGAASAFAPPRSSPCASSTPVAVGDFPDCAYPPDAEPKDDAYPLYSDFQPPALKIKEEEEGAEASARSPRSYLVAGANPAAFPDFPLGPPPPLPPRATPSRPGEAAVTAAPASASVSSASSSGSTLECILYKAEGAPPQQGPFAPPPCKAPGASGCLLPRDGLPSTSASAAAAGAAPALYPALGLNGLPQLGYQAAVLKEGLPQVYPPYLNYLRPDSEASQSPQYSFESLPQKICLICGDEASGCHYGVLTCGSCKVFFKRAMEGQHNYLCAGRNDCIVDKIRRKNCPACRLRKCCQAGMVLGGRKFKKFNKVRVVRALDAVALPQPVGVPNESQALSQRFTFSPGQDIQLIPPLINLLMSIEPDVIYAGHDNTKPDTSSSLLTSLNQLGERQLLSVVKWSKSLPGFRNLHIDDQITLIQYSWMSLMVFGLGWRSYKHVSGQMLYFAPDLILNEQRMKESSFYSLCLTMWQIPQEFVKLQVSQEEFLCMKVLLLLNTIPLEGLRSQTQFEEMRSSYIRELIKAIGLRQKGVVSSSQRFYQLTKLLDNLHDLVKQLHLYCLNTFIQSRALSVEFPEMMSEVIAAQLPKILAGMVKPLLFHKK
Text: National Center for Advancing Translational Sciences [NCATS]
NIH Chemical Genomics Center [NCGC]
U.S. Environmental Protection Agency [EPA]
National Institutes of Environmental Health Sciences [NIEHS]
National Toxicology Program [NTP]
U.S. Food and Drug Administration [FDA]
Progesterone receptor (PR), a nuclear hormone receptor, plays an important role in development, metabolic homeostasis and reproduction. […] Endocrine disrupting chemicals (EDCs) and their interactions with steroid hormone receptors like PR causes disruption of normal endocrine function. To identify the compounds that inhibit PR signaling, a PR-UAS-bla GripTite cell line i.e. PR-UAS-bla HEK293T (Invitrogen, Carlsbad, CA, USA) containing a beta-lactamase reporter gene under the control of an Upstream Activator Sequence (UAS) was used to screen Tox21 10K compound library.
Tox21 Assay Protocol Summary:
PR-UAS-bla HEK293T cells were dispensed at 3,000 cells/4 uL of assay medium containing 2% charcoal stripped FBS per well into black wall/clear-bottom 1536-well plates using a Multidrop Combi (ThermoFisher Scientific, Waltham, MA) dispenser. After the assay plates were incubated at a 37C and 5% CO2 for 6 hr, 23 nL of compounds dissolved in DMSO, positive controls or DMSO only was transferred to the assay plate by a Pintool station (Kalypsys, San Diego, CA), followed by addition of 1 uL (1nM as final concentration) of Promegestone (R5020) in assay medium using a BioRAPTR FRD (Flying Reagent Dispenser, Aurora Discovery, San Diego, CA). The plates were incubated at 37C and 5% CO2 for 16 hr. Then 1 uL of LiveBLAzer B/G FRET substrate was added using a FRD. After the plates were incubated at room temperature for 2 hours, fluorescence intensity was measured by an Envision plate reader (PerkinElmer, Shelton, CT).
Potency means the concentration at half of the fitted maximal effect.

Row | Compound | activity change, negative = inhibition | Potency
1 | CC1=CC(=O)CC(C)(C)C1 | 12.1% | –
2 | O=c1c(O)c(-c2ccc(O)c(O)c2)oc2cc(O)cc(O)c12 | – | 15.4 µM (active) and 16.8 µM (active)
3 | O=[N+]([O-])c1cc(C(F)(F)F)ccc1Cl | – | inactive
4 | CC(=O)CC(=O)N(C)C | – | inactive
5 | O=C1OC(=O)c2c(Cl)c(Cl)c(Cl)c(Cl)c21 | -7.69% | –
6 | O=C1O[C@H]([C@H](O)CO)C(O)=C1O | – | inactive
7 | COc1ccc(N)c(OC)c1 | – | inactive
8 | CN1Cc2c(N)cccc2C(c2ccccc2)C1 (stereo not given) | -14% [at 42.5 µM] | –
9 | CC(O)CNCC(C)O (stereo not given) | – | inactive
10 | Cc1nnc(NS(=O)(=O)c2ccc(N)cc2)s1 | – | inactive
11 | Nc1cccc(N)n1 | – | inactive
12 | CCCCCNCCCCC | – | inactive
13 | C=CC(=O)NCOCCCC | – | inactive
14 | C=C(CC(=O)O)C(=O)O | – | inactive
15 | CC/C=C(\C(=O)N[C@@H]1C(=O)N2C(C(=O)OCOC(=O)C(C)(C)C)=C(COC(N)=O)CS[C@H]12)c1csc(N)n1 | – | inactive
16 | CC(=O)c1nccs1 | – | inactive
17 | CC1(C)[C@@H](O[C@H]2O[C@H](C(=O)O)[C@@H](O)[C@H](O)[C@H]2O[C@@H]2O[C@H](C(=O)O)[C@@H](O)[C@H](O)[C@H]2O)CC[C@]2(C)[C@H]3C(=O)C=C4[C@@H]5C[C@@](C)(C(=O)O)CC[C@]5(C)CC[C@@]4(C)[C@]3(C)CC[C@@H]12 | – | inactive
18 | CCCCC(CC)COC(=O)c1ccc(C(=O)OCC(CC)CCCC)cc1 (stereo not given) | – | inactive
19 | NC(=O)c1ncn([C@@H]2O[C@H](CO)[C@@H](O)[C@H]2O)n1 | -12.6% [at 42.5 µM] | –
20 | OCCOCCOCCOCCOCCO | – | inactive

Row | Compound | activity change, negative = inhibition | Potency
21 | CC(=O)OCCC(C)C | – | inactive
22 | CO[Si](CCCNCCN)(OC)OC | – | inactive
23 | C[n+]1ccn(CCO)c1 | – | inactive
24 | CC(=O)OCc1ccc2c(c1)OCO2 | – | inactive
25 | COC(=O)OC | 10.1% | –
26 | Cc1cc(C)cc(O)c1 | – | inactive
27 | CCCN(CCC)C(=O)SCC | – | inactive
28 | CC(CN1c2ccccc2Sc2ccccc21)N(C)C (stereo not given) | – | 61.8 µM (active) and 30.6 µM (active)
29 | OCc1ccc(Cl)cc1Cl | – | inactive
30 | OB(O)O | – | inactive
31 | OCC(O)CS (stereo not given) | – | inactive
32 | C=C1C[C@]23C[C@@]1(O)CC[C@H]2[C@@]12C=C[C@H](O)[C@@](C)(C(=O)O1)[C@H]2[C@@H]3C(=O)O | – | inactive
33 | O=C1C(N(CO)C(=O)NCO)N(CO)C(=O)N1CO (stereo not given) | – | inactive
34 | CCn1cc(C(=O)O)c(=O)c2cc3c(cc21)OCO3 | – | inactive
35 | CCCCCCCCO | – | inactive
36 | NC(N)=S | – | inactive
37 | c1cnc2c(c1)ccc1cccnc12 | – | 309 nM (active) and 306 nM (active)
38 | CC/C(C)=N/O | – | inactive
39 | COc1c(Cl)ccc(Cl)c1C(=O)O | – | inactive
40 | C1CCCNCC1 | – | inactive
